Compound activity: PubChem, The Scripps Research Institute Molecular Screening Center
DAX1 inh-1 – NR0B1 (DAX1) inhibition; P51843; HEK293 Gal4-DAX1 luciferase reporter, luminescence; inhibition, % at 6.75 µM; 0.99% of 340,000 active; AID 504766;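 active means inhibition above the mean over all tested compounds plus 3 SD, cut at about 4.2% in these data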;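 further: 0% = DAX1-transfected cells with DMSO and 100% = empty-vector control cells with DMSO; inhibition shows as a rise in luminescence from relieved DAX1 repression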
Target sequence (P51843 207-470 limits assumed): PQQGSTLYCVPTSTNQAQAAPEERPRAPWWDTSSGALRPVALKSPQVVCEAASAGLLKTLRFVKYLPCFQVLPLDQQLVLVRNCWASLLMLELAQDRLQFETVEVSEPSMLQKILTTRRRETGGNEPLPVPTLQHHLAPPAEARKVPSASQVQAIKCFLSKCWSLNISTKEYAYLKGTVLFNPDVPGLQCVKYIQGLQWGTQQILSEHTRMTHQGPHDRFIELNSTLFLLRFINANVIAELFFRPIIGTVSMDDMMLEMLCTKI
hgDAF12 agonist – activates the H. glycines DAF-12 receptor ligand-binding domain. HEK293 GAL4-hgDAF12 UAS-luciferase reporter, agonist luminescence; normalized to butyrate control. activation, % at 6.8 µM. 1.8% of 370,000 active. AID 687014;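 active means activation above a cutoff set at the mean of all screened compounds plus 3 SD, cut at about 10% in these data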;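 further: 0% = DMSO wells and 100% = sodium butyrate wells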
hcDAF-12 act – H. contortus DAF-12 activation, primary screen. HEK293 hcDAF-12 lit1-tk-luc reporter, luminescence; 0% DMSO, 100% Δ7-dafachronic acid. activation, % at 6.8 µM. 1.4% of 370,000 active. AID 652067;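 active means activation above the mean of all tested compounds plus 3 SD, cut at about 5.5% in these data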;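 further: 100% = response to 3 µM Δ7-dafachronic acid high control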
DAX1 inh-2 – DAX1 (NR0B1) inhibition, primary screen; HEK293T StAR-luciferase reporter, SF-1/DAX-1 repression relief; inhibition, % at 6.8 µM; 1.1% of 370,000 active; AID 652010;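 active means inhibition above the mean over all tested compounds plus 3 SD, cut at about 3.6% in these data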;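 further: 0% = DAX-1 cells with DMSO and 100% = cells lacking DAX-1 with DMSO; higher inhibition means more luminescence from relief of DAX-1 repression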
ssDAF-12 act – activators of S. stercoralis DAF-12 nuclear receptor | 1% of 370,000 active | activation, % at 6.8 µM | AID 652126 | HEK293 ssDAF-12/GRIP1 lit1-tk-luc reporter, luminescence; % of 3 µM dafachronic acid response;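 active means activation above the mean over all tested compounds plus 3 SD, cut at about 0.9% in these data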;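 further: 0% = DMSO-only wells and 100% = 3 µM delta7-dafachronic acid wells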
LXR ag – activates human LXR-beta, counter-screen for hcDAF-12 agonists; shares compounds with hcDAF-12 act; HEK293 Gal4-LXR tk-luc reporter, luminescence, 24 h; normalized: DMSO 0%, positive control 100%; activation, % at 6.8 µM; 3,400 tested, under 10 active;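 active means mean percent activation of the reporter above a cutoff set as the average over tested compounds plus their standard deviation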
hcDAF12 conf – hcDAF-12 agonism, confirmation assay | shares compounds with hcDAF-12 act | HEK293 hcDAF-12 lit1-tk-luc reporter, luminescence; % of Δ7-dafachronic acid response | activation, % at 6.8 µM | 61% of 3,400 active;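 active means mean activation across triplicate tests above the threshold derived from the earlier primary screen, cut at about 5.5% in these data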;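 further: 0% = DMSO only wells and 100% = 3 µM Δ7-dafachronic acid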
hgDAF12 ag – hgDAF-12 agonism, confirmation assay; AID 743050; shares compounds with hgDAF12 agonist; HEK293 GAL4-hgDAF12 luciferase reporter, agonist mode; percent of butyrate response; activation, % at 6.8 µM; 80% of 3,300 active;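 active means mean activation over triplicate wells above the hit cutoff derived from the earlier primary screen, cut at about 11% in these data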;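 further: 0% = DMSO low control and 100% = 2 mM sodium butyrate high control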
LXRb DAF12 ctr – activates human LXR-beta, counter-screen for DAF-12 agonists; shares compounds with hgDAF12 agonist; HEK293 Gal4-LXR luciferase reporter, 24 h; activation, % at 6.8 µM; 3,300 tested, under 10 active;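 active means mean activation of the triplicate above a set limit carried over from the primary screen, none filed active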
Numbers without * were called inactive; . = no result given. The list is not random: actives were taken first. Their share in the collection is about 4.1%.

SMILES	DAX1 inh-1	hgDAF12 agonist	hcDAF-12 act	DAX1 inh-2	ssDAF-12 act	LXR ag	hcDAF12 conf	hgDAF12 ag	LXRb DAF12 ctr
COc1nc(C)ccc1-c1noc(-c2cccs2)n1	.	14*	8.4*	3	0	1	6.2*	16*	1
COc1ccc(CCNC(=O)c2cc3c(C)nn(-c4ccccc4)c3s2)cc1OC	.	-3	-4	-2	-1	.	.	.	.
O=C(Nc1ccc(C(O)(C(F)(F)F)C(F)(F)F)cc1)c1ccc(F)cc1Cl	.	5	-1	.	-1	.	.	.	.
COc1ccc(-c2ccc(C(=O)Nc3ccc(OC)nc3)c3occc23)c(C)c1	.	-4	-3	-2	-1	.	.	.	.
O=C(Nc1ccc2[nH]c(=S)sc2c1)Nc1ccccc1F	1	15*	7.4*	2	1.7*	2	8.0*	20*	1
Cc1cccc(C(=O)Nc2ccc3ccccc3c2)c1	6.8*	14*	7.0*	3	1	2	6.5*	23*	1
O=C(N/N=C/c1c[nH]c2ccccc12)c1cc(-c2ccc3ccccc3c2)n[nH]1	-1	25*	7.9*	-1	0	0	2	5	0
Fc1ccccc1-c1ccc(/C=N/Nc2nc3ccccc3[nH]2)o1	1	21*	13*	2	3.4*	1	13*	18*	1
C=CCn1c(SCC(=O)Nc2ccc(-c3nc4ccc(C)cc4s3)cc2)nnc1-c1ccncc1	0	13*	7.0*	2	-1	0	2	.	.
COC(=O)c1ccc2nc(-c3ccc(Cl)cc3)c(Cc3ccccc3OC)n2c1	.	0	-1	0	-1	.	.	.	.
COCC(=O)/C=C1\Sc2ccccc2N1C	-1	-16	-3	0	-1	.	.	.	.
CCC(=O)Nc1sc(C(=O)Nc2ccccc2OC)c(C)c1C(=O)OC	0	2	2	0	0	.	.	.	.
O=Cc1nccc2ccccc12	0	0	1	2	0	.	.	.	.
Cc1ccc(/C=C/c2ccc3cccc(O)c3n2)s1	4	18*	8.9*	1	1.5*	1	15*	16*	1
O=C(Nc1ccon1)c1ccc(OC2CCCC2)cc1	0	14*	7.2*	4.5*	0	1	5	14*	1
CC1=NC(=O)C(N=Nc2cccc(C(=O)O)c2)N1c1ccccc1 (centres undefined)	-4	16*	10*	3	1.5*	1	13*	16*	1
O=C(CNS(=O)(=O)c1cccc2ccccc12)N1CCN(c2ncccn2)CC1	.	0	-2	0	-1	.	.	.	.
COc1cccc(C(=O)Nc2ccncc2)c1OC	-1	-1	-1	0	-1	.	.	.	.
O=C(Nc1nc2ccccc2n1CCN1CCCC1)c1ccc(Cl)cc1	1	18*	7.3*	1	0	1	9.5*	16*	0
O=C(Nc1cccc(O)c1)c1c(O)c2ccccc2[nH]c1=O	5.0*	13*	14*	2	3.9*	2	15*	24*	1
O=C(N[C@H]1C[C@@H]2O[C@@H](CO)CC[C@@H]2O[C@@H]1CCc1ccc(-c2cccnc2)cc1)c1cccc(F)c1	.	0	-2	0	-1	.	.	.	.
Cc1cc(C)c2c(N)c(-c3nc4ccccc4[nH]3)sc2n1	5.0*	13*	16*	3	2.6*	0	10*	14*	0
O=c1cc(N2CCN(c3ccccc3Cl)CC2)[nH]c(=O)n1Cc1ccc(F)cc1	3	-1	3	0	-1	.	.	.	.
O=C(Nc1ccc(Cl)cn1)c1ccccc1F	2	15*	6.6*	3	1.2*	1	7.8*	18*	1
